# Bioassay records from PubChem.
# Only some compounds are listed: those with a hit (about 8% of all), similar ones and a draw of the others.
# HT1080 IDH1KD tx = HT-1080 IDH1 knockdown cell toxicity (counter line). HT-1080 IDH1 knockdown viability, ATP luminescence, 48 h. Potency, µM (top dose mostly 46.1 µM), for the others: top-dose activity, negative = toxicity, most hits filed as cytotoxic. 2% of 360,000 active. AID 686971;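 note: 0% = DMSO wells and -100% = cell-free medium wells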
#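 % activity derives from luminescence (CellTiter-Glo), normalised to DMSO and no-cell wells. HT-1080-IDH1KD cells, 750/well, had 48 h compound exposure at 37 °C.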
# KB-3-1 cytotox = kills parental KB-3-1 adenocarcinoma cells. 1.4% of 400,000 active. Potency, µM (titrated, usually from 46.1 µM), usual class: cytotoxic. AID 1347075. KB-3-1 viability, CellTiter-Glo ATP luminescence, 72 h; note: % is set by controls: 0 for no effect and ±100 for the full control effect; nearly all actives have a fitted effect of over 60% in size
#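 Using CellTiter-Glo luminescence, growth of non-resistant KB-3-1 adenocarcinoma cells is assessed 72 h after pin-tool compound addition at 37 °C. Normalized responses across the concentration series yield fitted curves.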
# MCF10A rerep = inducers of DNA re-replication in MCF 10A breast cells. MCF 10A DNA re-replication, Hoechst nuclear intensity, 48 h. Potency, µM (doses to about 46.1 µM), inactives show at the highest dose activity, positive = re-replication, actives largely listed as activators. 2.9% of 350,000 active; note: % of control where 0% means no effect; nearly all actives have a fitted effect of over 50% in size
# KB-V1 MDR tox = KB-V1 MDR subline cytotoxicity. Potency, µM (titrated, usually from 46.1 µM), actives largely listed as cytotoxic. AID 1347076. 3.4% of 400,000 active. KB-V1 MDR cells viability, CellTiter-Glo, 72 h; note: % is set by controls: 0 for no effect and ±100 for the full control effect; nearly all actives have a fitted effect of over 60% in size
#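 Potencies derive from concentration-effect curves fitted to normalized luminescence (CellTiter-Glo) of KB-V1 cells treated for 72 h at 37 degrees C in phenol-red-free DMEM containing 10% FBS.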
# SW480 rerep = DNA re-replication induction in SW480 cells; Potency, µM (highest dose often 46.1 µM), for inactives: top-dose re-replication activation, actives largely listed as activators; AID 624297; 1.8% of 340,000 active; SW480 DNA re-replication, Hoechst DNA content imaging, 48 h; note: % of control where 0% means no effect; nearly all actives have a fitted effect of over 55% in size
#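 Treated cells incubate 48 hr (37 C, 5% CO2), are stained 40 min with Hoechst, and nuclear fluorescence is enumerated; a rise in nuclei with high DNA signal marks re-replication.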
# HT1080NT lethal = kills 2HG-producing HT-1080-NT fibrosarcoma cells; HT-1080-NT fibrosarcoma viability, CellTiter-Glo ATP luminescence, 48 h; Potency, µM (doses to about 46.1 µM), for the others: top-dose activity, negative = less viability, most hits filed as cytotoxic; 1.6% of 360,000 active;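 note: NT is the 2HG producing partner of a matched IDH1 knockdown line; 0% = DMSO-treated cells and -100% = media-only wells without cells; nearly all actives have a fitted effect of over 55% in size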
#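 Viability of the 2HG-overproducing fibrosarcoma line after 48 hours of compound exposure at 37 degrees C was determined by luminescence with CellTiter-Glo, and concentration-effect curves were then fitted and categorized.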
# * = called active by the depositor; i = inactive; ? = inconclusive; / = not tested or not shown; [ ] = another dose, or the depositor's remark. Calls come from the whole dose curve; as a rule, active = well fitted curve in the direction sought with a large enough effect; inconclusive = small, poorly fitted or top-dose-only effect, or another doubt; inactive = no such curve, though single readings can be large; an effect the other way counts as inactive or inconclusive. Potency is the fitted concentration of half-maximal effect.
SMILES,HT1080 IDH1KD tx,KB-3-1 cytotox,MCF10A rerep,KB-V1 MDR tox,SW480 rerep,HT1080NT lethal
CN(C)CCNC(=O)c1cccc(-c2cc(NC=O)c3ncc(-c4cccc(C(F)(F)F)c4)n3c2)c1,16µM*,i,/,i,/,29µM*
Oc1ccc(N=Nc2ccc3c(c2)OCCO3)c2cccnc12,1.3µM*,?,26%,?,0%,?
O=C(NC12CC3CC(CC(C3)C1)C2)c1ccc(-c2ccc(Cl)cc2)o1,?,?,12%,?,?,-16%
Cc1ccc(S(=O)(=O)N2C[C@]3(O)C[C@@H]4C(=O)N(c5ccccc5)C(=O)[C@@H]4C[C@]3(OC(=O)NC3CCCC3)C2)cc1,1%,i,/,i,/,11%
C(=C/c1ccccc1)/CN1CCN(C(c2ccccc2)c2ccccc2)CC1,/,/,?,/,7%[20.6 µM],/
CCCCn1c(NC(=O)c2ccco2)c(S(=O)(=O)c2ccc(C)cc2)c2nc3ccccc3nc21,-18%,i,8.2µM*,?,?,?
COc1ccc(C(CNC(=O)CCNS(=O)(=O)c2ccc(C)cc2)N2CCOCC2)cc1 (configuration not stated),5%,i,12%,i,5.2µM*,16%
Clc1ccc2c(c1)C(C1=NCCN1)c1ccccc1CS2 (configuration not stated),1.5µM*,0.92µM*,1.6µM*,10µM*,1.3µM*,1.2µM*
COc1cccc(-c2sc3ccccc3c2-c2ccc(OCCN(C)C)cc2)c1,16µM*,?,28%,?,-12%,?
O=C(/C=C\c1cn(-c2ccccc2)nc1-c1ccc2c(c1)OCCO2)N1CCOCC1,-14%,i,18µM*,?,-70%,-13%
CCC1Nc2ncnc(N3CCc4ccccc4C3)c2N(Cc2ccc(Cl)cc2)C1=O (configuration not stated),-13%,?,?,i,?,-21%
Cc1nn(Cc2ccccc2)c(C)c1C(=O)OCC(=O)c1cc(C)n(CC(F)(F)F)c1C,?,?,13µM*,?,4%,-11%
O=C1C2C3C=CC(C4CC34)C2C(=O)N1CCc1ccccc1 (configuration not stated),-2%,i,-42%,18µM*,-98%,0%
CN(C)CCCn1c(-c2ccccc2)nc(=S)c2c1CCCC2,13%,i,-181%[0.0737 µM],i,3.3µM*,-5%
Oc1c(C(c2ccc(Cl)cc2Cl)N2CCN(c3ccccc3)CC2)sc2nc(-c3ccco3)nn12 (configuration not stated),/,i,/,?,/,/
CC1CCCN(c2nc3c(c(=O)n(C)c(=O)n3C)n2CCSc2nc3ccccc3s2)C1 (configuration not stated),-10%,?,?,10µM*,-16%,-4%
Cn1nccc1-c1ccc(C(=O)NCc2ccco2)c2occc12,26%,i,/,?,/,2%
COc1ccc(NC(=O)C(C)N2Cc3ccccc3C2=O)cc1OC (configuration not stated),/,i,/,i,/,/
CCOc1ccccc1OCC(=O)NC1CCCCC1,-2%,i,9%,i,-25%,11%
N=C(N)SCc1ccc(Cl)c2ccccc12,-9%,i,?,23µM*,-6%,-14%
CCOC(=O)c1sc2ccccc2c1S(=O)(=O)NCc1ccc(F)cc1,/,i,/,i,/,/
CCc1ccc(C2c3[nH]c4ccccc4c3CCN2C(=O)c2cc(C)nn2C)cc1 (configuration not stated),?,?,23µM*,?,?,?
Cc1ccc(Nc2nc(-c3ccccc3)c(CC(=O)O)s2)cc1,-28%,i,26%,i,-2%,?
COc1ccc(-n2c(=O)c3sc4ccccc4c3n(CC(=O)N3CCCC3)c2=O)cc1,/,i,/,i,/,/
COc1cc(C2c3c(-c4cc(C)cc(C)c4O)n[nH]c3C(=O)N2CCCO)cc(OC)c1OC (configuration not stated),-4%,i,7%,i,-3%,-2%
SMILES,HT1080 IDH1KD tx,KB-3-1 cytotox,MCF10A rerep,KB-V1 MDR tox,SW480 rerep,HT1080NT lethal
CC(=O)c1ccc2c(c1)CC1(C2)Cc2cc3c(cc2C1)C(=O)CC3 (configuration not stated),?,3.7µM*,4.1µM*,2.6µM*,7.3µM*,?
COC(=O)C1=C(C)NC(C)=C(C(=O)OC)C1c1ccc(-c2cc(Cl)ccc2Cl)o1,?,i,?,i,-5%,6%
CN(C)CCNC(=O)c1cccc(-c2cnc3c(NC=O)cc(-c4cc(F)c(F)c(F)c4)cn23)c1,18µM*,i,/,i,/,?
Cc1ccc(-n2nc(C)c3c(C)cc(=O)n(CC(=O)NC(C)C)c32)cc1,/,i,/,i,/,/
CCCCOc1ccc(C(=O)Nc2cccc(C)n2)cc1,3%,?,?,16µM*,-5%,-6%
COc1ccc(OC)c(NC(=O)CSc2nc3ccccc3c(=O)n2CCC(=O)NC2CCCCC2)c1,/,i,/,i,/,/
COc1cc(OC)nc(Nc2nc(C(N)Cc3ccc(C(F)(F)F)cc3)cs2)n1 (configuration not stated),?,?,/,?,/,18µM*
CC(C)c1ccccc1NC(=O)CCc1nc2ccccc2s1,-2%,i,?,18µM*,2%,0%
COc1ccc(N2C(=O)CC(Sc3ncn[nH]3)C2=O)c(OC)c1 (configuration not stated),10µM*,i,2.3µM*,i,7.3µM*,?
C[C@@H]1CN([C@@H](C)CO)S(=O)(=O)c2ccc(Br)cc2O[C@@H]1CN(C)Cc1cccnc1,-4%,i,/,i,/,0%
Cc1cc2ccccn2c1C(=O)c1ccccc1F,?,?,?,?,?,15µM*
COc1ccc(S(=O)(=O)N2CCCCC2)cc1NS(=O)(=O)c1cc(Cl)ccc1Cl,0%,i,-18%,?,23µM*,0%
Cc1cccc(NC(=O)CN2C(=O)CC(c3ccccc3)Sc3ccccc32)c1 (configuration not stated),/,i,/,?,/,/
C/C(=N\NC(=O)c1ccc(Cl)cc1)c1ccc(Br)s1,-8%,?,8%,i,-1%,-27%
COc1ccc(NC(=O)Cn2c(=O)n(CC3CCCO3)c(=O)c3cc(OC)c(OC)cc32)c(OC)c1 (configuration not stated),-16%,i,-8%,i,-20%,-20%
